This passage reports growth results from PubChem BioAssay (NCI).

The panel holds about 83,000 compounds, 20% with a hit somewhere; the sample as a whole holds those more often.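 Percent growth is the endpoint: 0 to 100 indicates growth inhibition (40 means 60% inhibition), 0 means no net growth, and negative values indicate cell death.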 Values without a mark were called inactive. Activity calls are given as the source filed them. The calls were made as follows: active = growth percent below 10; inactive = the rest.

Holding throughout (assay): NCI-60 one-dose screen, 48 h (100 = growth as untreated, 0 = no growth, -100 = all killed)
Holding throughout (conditions): 10 µM unless noted

Experiment [1] deals with HCT-15 colon.
For experiment [2], the system named is HT29 colon.
Experiment [3] concerns SNB-75 CNS.
The test system of experiment [4] is SNB-19 CNS.
Experiment [5] relates to U251 CNS.
Experiment [6] relates to PC-3 prostate.
Experiment [7] deals with SK-MEL-5 melanoma.
Experiment [8] relates to LOX IMVI melanoma.
Experiment [9] concerns SK-MEL-28 melanoma.

With `COc1cccc(-c2nn(-c3ccccc3)cc2-c2ccnc(NCCCNS(=O)(=O)c3ccc(Cl)cc3)c2)c1`, the growth in [1] was 34.4%; in experiment [2], 11.3%; in experiment [3] it was 71.2%; in [4], 52.1%; in experiment [5] it was 35.5%; in experiment [6], 25.1%. Also, the growth in experiment [7] is 30.8%; in experiment [8] it was 52.3%.
With `Clc1ccc(Cn2cc(-c3nc4ccc(Br)nc4n3Cc3ccc(Cl)cc3)c3cccnc32)cc1`, the growth in experiment [1] was 87.2%; in experiment [2], 96.3%; in [3], 64.1%; in experiment [4], 89.2%; in [5] it was 94.8%; in experiment [6], 65.7%. Also, the growth in [7] is 74.3%; in [8], 85.4%.
Take `CCC(c1ccc(OC)cc1)C(CC)c1ccc(O)c(CN2CCCCC2)c1` (centres undefined): the growth was 33.6% in experiment [1]; 24.7% in experiment [2]; 94.5% in experiment [3]; 90.6% in experiment [4]; 72.8% in experiment [5]; 54.3% in experiment [6]. The growth is 30.6% in experiment [7], 75.9% in experiment [8] and 41.6% in experiment [9].
For the compound `Cc1cc(C)c(NC(=O)c2sc3nc4c(cc3c2N)CCCC4)c(C)c1`, the growth is 32.1% in [1]; 13.9% in [2]; 18.5% in experiment [3]; 43.4% in [4]; 27.7% in experiment [5]; 54% in [6]. Further, the growth was 50.1% in experiment [7] and 37.6% in experiment [8].
On to `CC(=O)OCCCCCCn1c2ccccc2c2c3c(c4c5ccccc5n(C)c4c21)C(=O)N(O)C3=O`, for which the growth in experiment [1] was 69.5%; in experiment [2] it was 23.7%; in experiment [3] it was 101%; in [4] it was 77.5%; in [5], 58.4%; in experiment [6], 52.9%. In addition, the growth is 41.7% in experiment [7] and 5.8% (active) in experiment [8].
For the compound `COC(=O)[C@]12CC[C@@H](C)[C@H](C)[C@@H]1C1=CC[C@@H]3[C@@]4(C)C=C(O)C(=O)C(C)=C4CC[C@@]3(C)[C@]1(C)CC2`, the growth in experiment [1] is 25.2%; in experiment [2] it was 11.7%; in experiment [3] it was 63%; in experiment [4], 59.9%; in experiment [5], 43.4%; in experiment [6] it was 12.7%. Besides, the figures for the growth in experiment [7] and in [8] were 29.5% and 16.5%, respectively.
With `Cn1c(=O)c2c(ncn2CC(=O)Nc2ccc(S(N)(=O)=O)cc2)n(C)c1=O`, the growth in experiment [1] is 106%; in experiment [2], 94.8%; in experiment [3] it was 87.8%; in [4] it was 102%; in experiment [5] it was 96.6%; in experiment [6] it was 83.4%. The values for the growth in experiment [7], in experiment [8] and in experiment [9] were 111%, 97.6% and 115%, respectively.
Turning to `Nc1ncnc2nc(Br)[nH]c12`, the growth was 108% in experiment [1]; 102% in [2]; 87.2% in [3]; 101% in experiment [4]; 89.4% in [5]; 78.3% in experiment [6]. Moreover, the growth in [7] was 100%; in experiment [8], 93.7%; in experiment [9] it was 114%.
In the case of `Cn1cc(-c2csc(-c3cn(CCCN4CCCCC4)c4ccc(Br)cc34)n2)c2cccnc21`, the growth was -78.2% (active) in experiment [1]; -72.8% (active) in experiment [2]; 63.6% in experiment [3]; -45.3% (active) in experiment [4]; -80.6% (active) in [5]; -8.66% (active) in experiment [6]. For the same compound, the growth in experiment [7] was -33.7% (active); in [8] it was -71.4% (active); in experiment [9], -86.6% (active).
`COc1cc(/C=C2\C(=O)N(CC(O)COc3cc(O)c4c(=O)cc(-c5ccccc5)oc4c3)c3ccccc32)cc(OC)c1O` (centres undefined): the growth in experiment [1] is 59.1%; in experiment [2] it was 88.2%; in experiment [3], 81.1%; in experiment [4], 92.2%; in experiment [5], 91.6%; in experiment [6] it was 61.1%. The results for the growth in experiment [7], in experiment [8] and in experiment [9] were 50%, 80.2% and 92%, respectively.
As to `Cc1ccc(N(CC(=O)Nc2ccc(S(=O)(=O)N3CCC(N4CCCC4)CC3)cc2)S(=O)(=O)c2ccc(Cl)cc2)cc1`, the growth in [1] is -47.8% (active); in [2], -16.9% (active); in experiment [3] it was 62.7%; in [4] it was 40.6%; in experiment [5] it was -2.58% (active); in experiment [6], 12%. For the same compound, the growth in experiment [7] was -97.6% (active); in [8], -88.5% (active); in experiment [9] it was -68.3% (active).
With `CCN(CC)CCCCCNc1cc(OC(=O)c2ccccc2)cc2cccnc12`, the growth in experiment [1] was 78.5%; in experiment [2], 20.3%; in experiment [3], 70.9%; in experiment [4], 101%; in experiment [5] it was 98.2%; in experiment [6], 77%. For the same compound, the values for the growth in experiment [7], in experiment [8] and in [9] were 138%, 58.1% and 121%, respectively.
Consider `Cn1cc(-c2csc(-c3cn(CCCN4CCCCC4)c4ccc(F)cc34)n2)c2cccnc21`, for which the growth is 77.5% in experiment [1]; 75.2% in [2]; 77.2% in [3]; 90.3% in [4]; 85.2% in experiment [5]; 71.5% in experiment [6]. In addition, the figures for the growth in experiment [7], in experiment [8] and in [9] were -27.7% (active), 85.4% and -78.9% (active), respectively.
Regarding `Cc1cc(N=O)cc(C(C)(C)C)c1O`, the growth is 101% in experiment [1]; 85% in experiment [2]; 87.7% in experiment [3]; 98.7% in experiment [4]; 88.6% in experiment [5]; 74.5% in [6]. The growth in experiment [7] is 98.3%; in experiment [8], 98.3%; in experiment [9], 106%.
As for `N#CCCCCCn1c2ccccc2c2c3c(c4c5ccccc5n(CCCCCC#N)c4c21)C(=O)N(O)C3=O`, the growth in [1] was 97.3%; in experiment [2], 68%; in [3] it was 100%; in experiment [4] it was 66.7%; in experiment [5], 83.8%; in [6] it was 68.5%. In addition, the growth was 74.2% in experiment [7] and 24% in [8].
